This is a sample that favours compounds with a hit; in the whole collection about 2.4% have one here.
HTR2A ag – mouse Htr2a agonists via beta-arrestin recruitment, primary screen, cell-based, luminescence. 5-hydroxytryptamine receptor 2A (Mus musculus), P35363. CHO-K1 mHTR2A beta-arrestin complementation; percent of 30 µM serotonin response. activation, % at 7.6 µM. hit rate 0.66% among 360,000. AID 624169, 2012;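 active means activation above a run cutoff, the mean activation of all tested compounds plus 3 SD, cut at about 14% in these data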
CRFR2-BP antag – antagonists of CRF-BP/CRF-R2 complex, primary screen, cell-based, HEK293, calcium dye fluorescence, uHTS; CRF-induced calcium fluorescence; inhibition, % at 11.8 µM; hit rate 0.59% among 350,000; AID 588475, 2011;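 active means inhibition of the ligand-induced calcium signal above about 50% at the single tested concentration, limit read from the data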
TLR4 MyD88 comp – inhibitors of TLR4-MyD88 association in cells, primary screen, cell-based, HeLa CL3-4, BLA complementation, FRET ratio; hit rate 0.18% among 200,000; HeLa CL3-4 TLR4/MyD88 BLA complementation; Toll-like receptor 4 (Homo sapiens) + Myeloid differentiation primary response protein …; inhibition, % at 8.4 µM; in the data active means inhibition above about 25%
ABHD5-PLIN5 inh – ABHD5-PLIN5 interaction inhibitors, primary screen, cell lysate, split luciferase complementation, luminescence. Perilipin-5 (Homo sapiens) + 1-acylglycerol-3-phosphate O-acyltransferase ABHD5 (Homo …. Split G. princeps luciferase complementation, 4 h. inhibition, % at 4 µM. hit rate 0.78% among 360,000;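 active means inhibition above the mean inhibition across every tested compound plus 3 SD, cut at about 22% in these data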
Target sequence (Q00G26 whole entry, looked up): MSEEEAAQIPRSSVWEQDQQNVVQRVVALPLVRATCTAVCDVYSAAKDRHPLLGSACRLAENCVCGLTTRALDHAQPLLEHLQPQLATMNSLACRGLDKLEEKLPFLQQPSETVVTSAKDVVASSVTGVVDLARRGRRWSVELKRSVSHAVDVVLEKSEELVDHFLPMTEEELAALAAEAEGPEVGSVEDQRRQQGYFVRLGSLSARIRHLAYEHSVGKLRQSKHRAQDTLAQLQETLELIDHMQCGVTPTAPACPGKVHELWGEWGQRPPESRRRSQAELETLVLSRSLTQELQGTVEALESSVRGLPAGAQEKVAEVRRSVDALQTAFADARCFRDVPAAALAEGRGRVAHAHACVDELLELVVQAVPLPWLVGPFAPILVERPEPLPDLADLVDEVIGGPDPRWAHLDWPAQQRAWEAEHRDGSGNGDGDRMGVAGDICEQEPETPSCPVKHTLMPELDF
Target sequence (Q8WTS1 whole entry, looked up): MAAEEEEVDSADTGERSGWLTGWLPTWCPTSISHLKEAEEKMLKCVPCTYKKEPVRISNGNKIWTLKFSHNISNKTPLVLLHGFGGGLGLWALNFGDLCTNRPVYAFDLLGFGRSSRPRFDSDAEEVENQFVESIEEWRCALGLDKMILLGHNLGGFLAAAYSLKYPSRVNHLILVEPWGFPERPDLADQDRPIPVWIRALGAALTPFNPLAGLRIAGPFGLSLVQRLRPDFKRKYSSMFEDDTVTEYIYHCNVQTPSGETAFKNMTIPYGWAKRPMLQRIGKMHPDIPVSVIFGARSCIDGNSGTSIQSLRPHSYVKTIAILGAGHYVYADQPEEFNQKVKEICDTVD
TLR9-MyD88 block – inhibitors of TLR9-MyD88 association in cells, primary screen, cell-based, CHO, BLA complementation, fluorescence | AID 504734, 2011 | hit rate 0.21% among 340,000 | inhibition, % at 4.98 µM | Toll-like receptor 9 (Homo sapiens) + Myeloid differentiation primary response protein … | CCF4 FRET ratio;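 active means inhibition above the mean over all tested compounds plus 3 SD, cut at about 21% in these data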
NOD2-RIPK2 inh – NOD2-RIPK2 binding disruptors in cells, primary screen, fluorescence, CHO cells, BLA complementation; Receptor-interacting serine/threonine-protein kinase 2 (Homo sapiens), O43353; CCF4 ratio; inhibition, % at 4.98 µM; hit rate 0.38% among 360,000; in the data active means inhibition above about 21%
OPRM1 ag – OPRM1 agonists via beta-arrestin recruitment, confirmation, counter-screen for mouse HTR2A agonist project, cell-based, luminescence, single concentration | activation, % at 9.3 µM | AID 624380, 2012 | hit rate 5.3% among 2,300 | shares compounds with HTR2A ag | U2OS OPRM1 beta-arrestin PathHunter; DMSO 0%, DAMGO 9.3 µM 100%;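 active means mean activation above the mean of DMSO-only wells plus 3 SD, cut at about 0.5% in these data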
HTR2A ag conf – mouse HTR2A agonists, beta-arrestin recruitment, confirmation, cell-based, luminescence, CHO-K1 PathHunter, triplicate | shares compounds with HTR2A ag | DMSO 0%, 30 µM serotonin 100% | activation, % at 7.6 µM | hit rate 19% among 2,300;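 active means mean activation across triplicates above the hit threshold derived in the original primary screen, cut at about 15% in these data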
Hits are given with their value; ! = repeats disagree.

CCCNCC1C(Oc2ccc(Cl)cc2Cl)C(=O)N1c1cccc(C)c1C (stereo not given) was read as HTR2A ag 17, CRFR2-BP antag inactive, TLR4 MyD88 comp inactive, ABHD5-PLIN5 inh inactive, TLR9-MyD88 block inactive, NOD2-RIPK2 inh inactive, OPRM1 ag inactive and HTR2A ag conf inactive.
For CN1CCCCC1(C)C(=O)NCc1cc(Cl)ccc1F (stereo not given) the results were HTR2A ag inactive, ABHD5-PLIN5 inh inactive and NOD2-RIPK2 inh inactive.
Screening O=C(CSc1nnc2scc(-c3ccccc3)n12)N1CCN(Cc2ccccc2)CC1 returned HTR2A ag inactive, CRFR2-BP antag inactive, TLR4 MyD88 comp inactive, ABHD5-PLIN5 inh inactive, TLR9-MyD88 block inactive and NOD2-RIPK2 inh inactive.
Screening O=C(Nc1ccccc1C(=O)Nc1nnc(C(F)(F)F)s1)c1ccccc1 returned HTR2A ag 14, CRFR2-BP antag inactive, ABHD5-PLIN5 inh inactive, TLR9-MyD88 block inactive, NOD2-RIPK2 inh inactive, OPRM1 ag inactive and HTR2A ag conf inactive.
`COc1ccc(CCNc2ccc(S(N)(=O)=O)cn2)cc1` gave HTR2A ag 16.2, CRFR2-BP antag inactive, ABHD5-PLIN5 inh inactive, TLR9-MyD88 block inactive, NOD2-RIPK2 inh inactive, OPRM1 ag inactive and HTR2A ag conf inactive.
For Cc1ccc(C(NC(=O)C2CCN(Cc3ccc(Cl)c(Cl)c3)CC2)c2ccccn2)cc1 (stereo not given) the results were HTR2A ag inactive, ABHD5-PLIN5 inh inactive and NOD2-RIPK2 inh inactive.
Cc1nc2cc3c(=O)n(C)cnc3cc2n1Cc1ccccc1 was read as HTR2A ag inactive, CRFR2-BP antag inactive, ABHD5-PLIN5 inh inactive, TLR9-MyD88 block inactive and NOD2-RIPK2 inh inactive.
For COC(=O)c1ccccc1COc1cccn2c(N(C)Cc3cccs3)c(C)nc12 the results were HTR2A ag inactive, ABHD5-PLIN5 inh inactive and NOD2-RIPK2 inh inactive.
For OC(c1ccc(F)c(F)c1)c1ncc(-c2cccc(C(F)(F)F)c2)[nH]1 (stereo not given) the results were HTR2A ag inactive, ABHD5-PLIN5 inh inactive and NOD2-RIPK2 inh inactive.
`Cc1ccc2c(c1)C(c1ccccc1)N(C(=O)c1ccc(Br)o1)CC(=O)N2` (stereo not given) gave HTR2A ag 19, CRFR2-BP antag inactive, TLR4 MyD88 comp inactive, ABHD5-PLIN5 inh inactive, TLR9-MyD88 block inactive, NOD2-RIPK2 inh inactive, OPRM1 ag inactive and HTR2A ag conf inactive.
For Cc1nnc(NC(=O)C2CC(=O)N(c3ccc4c(c3)OCCO4)C2)s1 (stereo not given) the results were HTR2A ag inactive, CRFR2-BP antag inactive, ABHD5-PLIN5 inh inactive, TLR9-MyD88 block inactive and NOD2-RIPK2 inh inactive.
For O=C(CNS(=O)(=O)c1ccc(Br)cc1)N1CCN(Cc2ccccc2)CC1 the results were HTR2A ag 15.1, CRFR2-BP antag inactive, ABHD5-PLIN5 inh inactive, TLR9-MyD88 block inactive, NOD2-RIPK2 inh inactive, OPRM1 ag inactive and HTR2A ag conf 16.9.
Screening CC(C)(C)N(Cc1ccccc1)C(=O)COC(=O)CCN1C(=O)C2CC=CCC2C1=O (stereo not given) returned HTR2A ag 15, CRFR2-BP antag inactive, ABHD5-PLIN5 inh inactive, TLR9-MyD88 block inactive, NOD2-RIPK2 inh inactive, OPRM1 ag inactive and HTR2A ag conf inactive.
OCCNc1ncnc2c1ncn2[C@H]1CN(Cc2ccncc2)C[C@@H](CO)O1 was read as HTR2A ag 15, ABHD5-PLIN5 inh inactive, NOD2-RIPK2 inh inactive and HTR2A ag conf inactive.
CC(=O)c1ccc(NC(=O)C(C)O/N=C(\N)c2ccccc2)cc1 (stereo not given) was read as HTR2A ag 15, CRFR2-BP antag inactive, ABHD5-PLIN5 inh inactive, TLR9-MyD88 block inactive, NOD2-RIPK2 inh inactive, OPRM1 ag inactive and HTR2A ag conf inactive.
Screening COc1cccc(CN2CCN(C(=O)[C@H]3O[C@@H](n4cnc5c(N)ncnc54)[C@H](O)[C@@H]3O)CC2=O)c1 returned HTR2A ag inactive, ABHD5-PLIN5 inh inactive and NOD2-RIPK2 inh inactive.
`COc1ccc(NC(=O)C2(C)Cc3c(-c4cccc(NC(C)=O)c4)ccnc3O2)cn1` (stereo not given) gave HTR2A ag inactive, ABHD5-PLIN5 inh inactive and NOD2-RIPK2 inh inactive.
C=C(C)CSc1nc2ncccc2[nH]1 was read as HTR2A ag 22, CRFR2-BP antag inactive, TLR4 MyD88 comp inactive, ABHD5-PLIN5 inh inactive, TLR9-MyD88 block inactive, NOD2-RIPK2 inh inactive, OPRM1 ag inactive and HTR2A ag conf inactive.
Screening CCO[C@H]1OC(C(=O)O)=C[C@@H](c2ccccc2)[C@@H]1CCCO returned HTR2A ag 15, CRFR2-BP antag inactive, ABHD5-PLIN5 inh inactive, TLR9-MyD88 block inactive, NOD2-RIPK2 inh inactive, OPRM1 ag inactive and HTR2A ag conf inactive.
For COCCn1c(SCC(=O)Nc2ccc(OC)cc2OC)nc2ccccc2c1=O the results were HTR2A ag inactive, CRFR2-BP antag inactive, ABHD5-PLIN5 inh inactive, TLR9-MyD88 block inactive and NOD2-RIPK2 inh inactive.
`COc1ccc(N=C(C)C2C(=O)c3ccccc3C2=O)cc1` gave HTR2A ag inactive, ABHD5-PLIN5 inh inactive and NOD2-RIPK2 inh inactive.
Screening C/C(=C\c1ccc(N)cc1)c1nc2ccccc2[nH]1 returned HTR2A ag inactive, CRFR2-BP antag inactive, ABHD5-PLIN5 inh inactive, TLR9-MyD88 block inactive and NOD2-RIPK2 inh inactive.
Screening Oc1cc2c(c(Cl)c1O)CCNCC2c1ccccc1 (stereo not given) returned HTR2A ag 24, CRFR2-BP antag inactive, ABHD5-PLIN5 inh inactive, TLR9-MyD88 block inactive, NOD2-RIPK2 inh inactive, OPRM1 ag inactive and HTR2A ag conf 100.
Screening Cc1noc(C)c1S(=O)(=O)Nc1ccc2c(c1)C(=O)N([C@H](C)CO)C[C@H](C)[C@@H](CN(C)C(=O)NC1CCCCC1)O2 returned HTR2A ag 15, CRFR2-BP antag inactive, ABHD5-PLIN5 inh inactive, TLR9-MyD88 block inactive, NOD2-RIPK2 inh inactive, OPRM1 ag inactive and HTR2A ag conf inactive.

Assay outcomes: PubChem, several laboratories
